Assay results reported in the supplement of paper PMC11732987, “Enantioselective OTUD7B fragment discovery through chemoproteomics screening and high-throughput optimisation” (Communications Chemistry, 2025).

Experiments:
Assay in all cases: log2 ratio of Biotin-Ahx-Ub-VS probe labelling (fragment/DMSO); higher = less target engagement (more negative = stronger competition), active = hit call of the paper (q ≤ 0.05, log2 ratio ≤ -1)
Conditions in all cases: compound concentration: 200 uM; treatment time: 3 h
ALG13 = target: T1, ALG13 (UniProt Q9NP73)
T1 sequence (whole entry): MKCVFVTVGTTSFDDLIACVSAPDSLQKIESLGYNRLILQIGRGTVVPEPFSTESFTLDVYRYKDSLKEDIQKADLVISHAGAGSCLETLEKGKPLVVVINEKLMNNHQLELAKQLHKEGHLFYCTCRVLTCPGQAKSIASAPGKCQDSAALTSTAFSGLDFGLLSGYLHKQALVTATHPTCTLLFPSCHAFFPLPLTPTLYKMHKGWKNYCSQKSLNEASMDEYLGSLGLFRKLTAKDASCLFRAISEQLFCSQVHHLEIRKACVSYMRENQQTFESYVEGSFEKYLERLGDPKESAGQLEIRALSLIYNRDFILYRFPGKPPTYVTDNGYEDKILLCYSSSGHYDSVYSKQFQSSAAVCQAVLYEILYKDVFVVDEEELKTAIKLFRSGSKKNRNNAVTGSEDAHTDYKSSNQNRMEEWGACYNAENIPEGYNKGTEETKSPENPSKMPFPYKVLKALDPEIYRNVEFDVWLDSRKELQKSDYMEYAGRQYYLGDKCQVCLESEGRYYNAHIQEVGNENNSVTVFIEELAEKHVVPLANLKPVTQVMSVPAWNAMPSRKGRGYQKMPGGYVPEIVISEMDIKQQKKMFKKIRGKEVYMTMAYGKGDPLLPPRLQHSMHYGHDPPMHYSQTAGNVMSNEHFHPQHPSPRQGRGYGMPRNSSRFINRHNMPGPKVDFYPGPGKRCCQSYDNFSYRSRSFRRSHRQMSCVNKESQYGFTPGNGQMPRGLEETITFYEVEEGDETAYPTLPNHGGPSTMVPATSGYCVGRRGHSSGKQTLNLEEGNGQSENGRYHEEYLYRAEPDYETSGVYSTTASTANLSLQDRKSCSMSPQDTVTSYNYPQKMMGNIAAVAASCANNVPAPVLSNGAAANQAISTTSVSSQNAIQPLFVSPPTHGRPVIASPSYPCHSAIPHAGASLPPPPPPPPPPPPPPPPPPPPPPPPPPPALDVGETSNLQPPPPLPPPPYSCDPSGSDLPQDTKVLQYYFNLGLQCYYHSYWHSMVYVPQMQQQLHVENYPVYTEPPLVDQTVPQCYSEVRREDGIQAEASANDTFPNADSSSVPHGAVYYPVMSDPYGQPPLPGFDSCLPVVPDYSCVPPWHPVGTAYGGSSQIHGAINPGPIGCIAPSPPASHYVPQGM
Method in brief: (§1)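 HEK293T lysate (495 µg per sample, in Tris/CHAPS/IGEPAL buffer with protease inhibitors) was treated in triplicate with fragment at 200 µM or with DMSO for 3 h. It was then treated with Biotin-Ahx-Ub-VS (0.5 µM final) for 1 h. Labelled DUBs were NeutrAvidin-enriched, digested with LysC and trypsin, and run by diaPASEF LC-MS/MS. Spectronaut label-free quantities were global-median-normalised. Values are average log2 ratios fragment/DMSO by unpaired t-test, using proteins with ≥2 unique peptides.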

ATXN3 = ATXN3 (UniProt P54252)
ATXN3, sequence (P54252 whole entry): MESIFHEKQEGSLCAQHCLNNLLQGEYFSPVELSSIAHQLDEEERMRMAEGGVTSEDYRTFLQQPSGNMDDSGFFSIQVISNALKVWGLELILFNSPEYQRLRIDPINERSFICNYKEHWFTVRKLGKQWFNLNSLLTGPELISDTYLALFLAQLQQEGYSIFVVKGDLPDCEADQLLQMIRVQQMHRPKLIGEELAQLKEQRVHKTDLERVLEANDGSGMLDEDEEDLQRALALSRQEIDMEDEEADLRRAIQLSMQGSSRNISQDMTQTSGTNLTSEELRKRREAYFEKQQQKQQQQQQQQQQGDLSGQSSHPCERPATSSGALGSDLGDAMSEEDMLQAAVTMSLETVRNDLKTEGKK
Method in brief: as §1

BAP1 = target: T2, BAP1 (UniProt Q92560)
T2 sequence (whole entry): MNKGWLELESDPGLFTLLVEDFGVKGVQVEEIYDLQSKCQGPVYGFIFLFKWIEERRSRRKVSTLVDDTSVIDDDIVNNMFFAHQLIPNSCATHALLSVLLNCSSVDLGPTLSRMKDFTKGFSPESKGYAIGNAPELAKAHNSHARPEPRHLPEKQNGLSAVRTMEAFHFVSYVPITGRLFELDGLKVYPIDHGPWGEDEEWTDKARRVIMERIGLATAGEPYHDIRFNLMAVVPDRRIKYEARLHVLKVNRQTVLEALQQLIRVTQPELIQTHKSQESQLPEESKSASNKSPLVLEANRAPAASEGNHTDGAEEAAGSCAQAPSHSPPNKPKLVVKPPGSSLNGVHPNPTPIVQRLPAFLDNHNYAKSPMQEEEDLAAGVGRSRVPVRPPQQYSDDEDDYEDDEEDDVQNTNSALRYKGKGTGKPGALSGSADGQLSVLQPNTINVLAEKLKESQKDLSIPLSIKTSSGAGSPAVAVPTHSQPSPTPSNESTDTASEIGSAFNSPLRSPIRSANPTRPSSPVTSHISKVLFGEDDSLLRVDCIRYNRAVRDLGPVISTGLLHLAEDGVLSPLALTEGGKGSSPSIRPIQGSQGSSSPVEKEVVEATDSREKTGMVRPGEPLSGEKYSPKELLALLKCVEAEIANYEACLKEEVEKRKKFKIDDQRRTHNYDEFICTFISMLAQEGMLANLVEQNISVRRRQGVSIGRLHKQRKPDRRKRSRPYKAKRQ
Method in brief: as §1

EIF3F = EIF3F (UniProt O00303)
EIF3F, sequence (O00303 whole entry): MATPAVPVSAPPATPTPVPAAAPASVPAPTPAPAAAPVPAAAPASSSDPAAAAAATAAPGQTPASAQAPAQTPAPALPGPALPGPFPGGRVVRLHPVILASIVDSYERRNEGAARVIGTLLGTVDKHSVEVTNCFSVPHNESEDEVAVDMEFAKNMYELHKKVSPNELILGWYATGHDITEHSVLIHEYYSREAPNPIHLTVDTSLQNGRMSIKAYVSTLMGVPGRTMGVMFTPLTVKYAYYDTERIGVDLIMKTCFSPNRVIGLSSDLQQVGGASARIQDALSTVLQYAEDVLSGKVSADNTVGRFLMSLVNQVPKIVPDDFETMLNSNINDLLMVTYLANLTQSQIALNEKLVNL
Method in brief: as §1

EIF3H = EIF3H (UniProt O15372)
EIF3H, sequence (O15372 whole entry): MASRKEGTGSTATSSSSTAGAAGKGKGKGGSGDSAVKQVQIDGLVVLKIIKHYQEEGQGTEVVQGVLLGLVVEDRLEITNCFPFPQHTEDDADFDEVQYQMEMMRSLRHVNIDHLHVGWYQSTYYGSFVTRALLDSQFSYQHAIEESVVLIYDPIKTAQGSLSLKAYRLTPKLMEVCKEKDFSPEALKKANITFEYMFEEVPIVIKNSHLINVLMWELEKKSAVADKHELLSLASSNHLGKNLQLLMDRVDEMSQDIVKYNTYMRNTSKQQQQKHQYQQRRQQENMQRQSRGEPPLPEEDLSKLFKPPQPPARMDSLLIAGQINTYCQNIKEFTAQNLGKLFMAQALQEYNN
Method in brief: as §1

FAM105A = target: T3, FAM105A (UniProt Q9NUU6)
T3 sequence (whole entry): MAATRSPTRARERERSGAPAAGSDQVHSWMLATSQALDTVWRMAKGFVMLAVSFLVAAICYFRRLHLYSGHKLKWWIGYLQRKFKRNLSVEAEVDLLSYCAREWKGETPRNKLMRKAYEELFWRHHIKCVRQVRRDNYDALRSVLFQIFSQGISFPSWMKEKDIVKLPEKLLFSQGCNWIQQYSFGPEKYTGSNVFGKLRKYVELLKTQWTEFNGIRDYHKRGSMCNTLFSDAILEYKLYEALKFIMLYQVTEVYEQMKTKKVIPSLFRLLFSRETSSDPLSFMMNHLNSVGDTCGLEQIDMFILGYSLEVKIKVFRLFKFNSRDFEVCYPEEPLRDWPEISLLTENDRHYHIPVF
Method in brief: as §1

OTUB1 = OTUB1 (UniProt Q96FW1)
OTUB1, sequence (Q96FW1 whole entry): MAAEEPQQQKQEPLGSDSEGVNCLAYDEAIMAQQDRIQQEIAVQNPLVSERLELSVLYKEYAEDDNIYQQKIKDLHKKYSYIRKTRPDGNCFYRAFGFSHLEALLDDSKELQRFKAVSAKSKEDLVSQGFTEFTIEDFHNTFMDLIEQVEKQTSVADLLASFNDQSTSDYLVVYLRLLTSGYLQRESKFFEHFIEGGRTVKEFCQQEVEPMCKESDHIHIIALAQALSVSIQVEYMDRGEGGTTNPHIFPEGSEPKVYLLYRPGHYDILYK
Method in brief: as §1

OTUD4 = target: T4, OTUD4 (UniProt Q01804)
T4 sequence (whole entry): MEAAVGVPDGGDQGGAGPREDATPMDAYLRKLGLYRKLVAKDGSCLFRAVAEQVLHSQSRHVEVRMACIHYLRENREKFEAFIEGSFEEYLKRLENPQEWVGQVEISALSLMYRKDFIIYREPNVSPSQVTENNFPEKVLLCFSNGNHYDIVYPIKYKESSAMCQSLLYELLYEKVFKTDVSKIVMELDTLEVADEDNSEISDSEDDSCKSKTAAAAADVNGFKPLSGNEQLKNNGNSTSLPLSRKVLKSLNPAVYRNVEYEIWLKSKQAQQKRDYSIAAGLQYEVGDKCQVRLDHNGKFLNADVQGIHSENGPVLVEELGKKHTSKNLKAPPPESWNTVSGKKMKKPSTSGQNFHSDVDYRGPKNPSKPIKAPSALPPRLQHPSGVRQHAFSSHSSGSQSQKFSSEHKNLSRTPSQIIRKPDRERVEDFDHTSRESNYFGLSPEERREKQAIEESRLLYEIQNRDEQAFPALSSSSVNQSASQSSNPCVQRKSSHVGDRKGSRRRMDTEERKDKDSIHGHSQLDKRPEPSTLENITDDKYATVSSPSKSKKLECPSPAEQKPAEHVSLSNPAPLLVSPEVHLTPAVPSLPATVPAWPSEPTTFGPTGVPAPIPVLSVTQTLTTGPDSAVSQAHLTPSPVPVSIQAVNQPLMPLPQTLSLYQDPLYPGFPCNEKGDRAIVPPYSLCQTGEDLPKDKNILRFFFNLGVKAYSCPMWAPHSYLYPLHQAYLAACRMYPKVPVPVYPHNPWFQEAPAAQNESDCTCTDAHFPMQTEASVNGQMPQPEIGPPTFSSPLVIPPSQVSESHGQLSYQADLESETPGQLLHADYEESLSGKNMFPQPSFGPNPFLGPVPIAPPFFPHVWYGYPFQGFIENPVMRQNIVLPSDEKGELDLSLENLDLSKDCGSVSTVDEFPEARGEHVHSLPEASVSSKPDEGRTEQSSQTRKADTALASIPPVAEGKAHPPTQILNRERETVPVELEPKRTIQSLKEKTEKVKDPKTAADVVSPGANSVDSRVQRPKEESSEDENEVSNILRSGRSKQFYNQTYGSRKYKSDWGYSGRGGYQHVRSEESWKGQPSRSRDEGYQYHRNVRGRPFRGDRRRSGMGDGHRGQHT
Method in brief: as §1

OTUD5 = target: T5, OTUD5 (UniProt Q96G74)
T5 sequence (whole entry): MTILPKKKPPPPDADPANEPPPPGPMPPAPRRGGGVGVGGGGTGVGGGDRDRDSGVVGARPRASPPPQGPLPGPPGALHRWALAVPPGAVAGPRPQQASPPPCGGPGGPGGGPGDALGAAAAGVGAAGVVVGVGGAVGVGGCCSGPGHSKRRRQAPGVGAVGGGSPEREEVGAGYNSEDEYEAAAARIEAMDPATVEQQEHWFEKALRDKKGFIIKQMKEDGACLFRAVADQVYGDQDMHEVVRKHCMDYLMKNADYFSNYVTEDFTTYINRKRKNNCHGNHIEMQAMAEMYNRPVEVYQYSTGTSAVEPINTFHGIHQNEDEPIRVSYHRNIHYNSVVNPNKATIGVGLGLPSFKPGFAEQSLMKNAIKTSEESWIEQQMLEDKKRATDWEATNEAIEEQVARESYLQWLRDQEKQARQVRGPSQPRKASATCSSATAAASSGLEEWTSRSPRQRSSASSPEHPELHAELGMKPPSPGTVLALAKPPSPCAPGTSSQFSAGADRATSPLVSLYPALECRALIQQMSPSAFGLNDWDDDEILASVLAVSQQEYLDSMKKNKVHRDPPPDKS
Method in brief: as §1

Measured: log2 ratio of Biotin-Ahx-Ub-VS probe labelling

O=C(O)C1Cc2ccccc2CN1C(=O)CCl (centres undefined)
inactive: ALG13 0.144 | ATXN3 -0.269 | BAP1 -0.657 | EIF3F -0.182 | EIF3H -0.0826 | FAM105A 0.395 | OTUB1 -0.323 | OTUD4 -0.404 | OTUD5 -0.562
